SMILES strings stand for the structures. Results filed as inconclusive are left out. The source made the active and inactive calls. How the source made its calls: active means hit-call score of the fitted dose curve at least 0.9, where 1 is the maximum; inconclusive means response in the unintended direction; inactive means score below 0.9.

This assay can be described thus: Tanguay_ZF_120hpf_CFIN_legacy: (Legacy) Oregon State University Tanguay Lab 120 Hour Post-fertilization zebrafish Assay for Caudal Fin Malformation (AID 2283649). An outline of the steps: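 Binary presence or absence of caudal fin malformation at 120 hpf, read by brightfield microscopy, with DMSO as baseline. Larvae came from 5D wild-type embryos exposed statically from 6 hpf at 28C after pronase dechorionation.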
For `C=CC(=O)NCNC(=O)C=C`, the molecule was called inactive.

For `Cc1ccccc1[N+](=O)[O-]`, the molecule was classed as inactive.

For `NS(=O)(=O)C(F)(F)C(F)(F)C(F)(F)C(F)(F)C(F)(F)C(F)(F)C(F)(F)C(F)(F)F`, the concentration at half-maximal activity (AC50) is 4.88 µM (active).

For the molecule `Nn1cnnc1`, the molecule was classed as inactive.

On to `CCC(=O)O[C@H]1CC[C@H]2[C@@H]3CCC4=CC(=O)CC[C@]4(C)[C@H]3CC[C@]12C`, for which the molecule was called inactive.

For the molecule `CC1=C2C[C@H]3[C@@H](CC=C4C[C@@H](O)CC[C@@]43C)[C@@H]2CC[C@]12O[C@@H]1C[C@H](C)CN[C@H]1[C@H]2C`, the AC50 was 16.6 µM (active).

Take `Cc1cc2c3c(c1)C(c1ccccc1)=N[C@@H](NC(=O)c1ccncc1)C(=O)N3CC2`: the call was inactive.

Take `Cc1cccc([N+](=O)[O-])c1`: the result was inactive.

For the molecule `ClC1=C(Cl)[C@]2(Cl)[C@@H]3[C@H]4C[C@H]([C@@H]5O[C@H]45)[C@@H]3[C@@]1(Cl)C2(Cl)Cl`, the AC50 is 66.1 µM (active).

As to `Cc1ccccc1CO[C@@H]1C[C@@]2(C(C)C)CC[C@]1(C)O2`, the result was inactive.

For `CO/C=C(/C(=O)OC)c1ccccc1COc1cccc(C(F)(F)F)n1`, the AC50 is 9.15 µM (active).

Consider `O=C(O)C(F)(F)C(F)(F)C(F)(F)C(F)(F)C(F)(F)C(F)(F)C(F)(F)C(F)(F)F`, for which the call was inactive.

Take `N#Cc1ccc(N(CC(N)=O)CC(F)(F)F)cc1C(F)(F)F`: the molecule was classed as inactive.

As for `O=C(N[C@H]1CN2CCC1CC2)c1cc2ccoc2cn1`, the call was inactive.

In the case of `C=CC(N)=O`, the outcome was inactive.

On to `CCNc1nc(NC(C)C)nc(SC)n1`, for which the outcome was inactive.

Turning to `Oc1ccc(C(c2ccc(O)cc2)(C(F)(F)F)C(F)(F)F)cc1`, the AC50 is 54 µM (active).

These data come from PubChem BioAssay (EPA / NIEHS).
